High-throughput results as filed in PubChem.
SENP7 block – SENP7 protease inhibition | Q9BQF6 | recombinant SENP7, Z-RLRGG-aminoluciferin luminescence, 40 min | inhibition, % at 5 µM | 330,000 compounds, 1.5% hits;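 active means inhibition above about 50% at the single test dose, limit read from the data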;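 further: plate controls were DMSO with enzyme for no effect and no enzyme buffer wells for full effect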
Target sequence (Q9BQF6 706-1050 limits assumed): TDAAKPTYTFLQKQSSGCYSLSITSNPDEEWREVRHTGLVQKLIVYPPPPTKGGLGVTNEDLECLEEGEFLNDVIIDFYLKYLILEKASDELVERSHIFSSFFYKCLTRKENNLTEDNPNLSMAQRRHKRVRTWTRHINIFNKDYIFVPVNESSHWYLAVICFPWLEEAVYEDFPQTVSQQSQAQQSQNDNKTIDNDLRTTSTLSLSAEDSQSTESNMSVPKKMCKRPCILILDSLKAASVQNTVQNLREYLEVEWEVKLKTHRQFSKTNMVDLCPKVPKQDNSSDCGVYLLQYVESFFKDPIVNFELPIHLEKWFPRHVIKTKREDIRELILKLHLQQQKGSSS
SENP8 block-1 – inhibitors of human SENP8 protease. Q96LD8. purified SENP8, Z-RLRGG-aminoluciferin cleavage, luminescence. inhibition, % at 10 µM. 330,000 compounds, 1.2% hits. AID 2540; in the data active means inhibition above about 50%
SENP8 block-2 – SENP8 (human) protease inhibition | 360,000 compounds, 0.64% hits | AID 602440 | recombinant SENP8, Nedd8 substrate fluorescence | inhibition, % at 20 µM; in the data active means inhibition mostly above about 40%, no sharp cut-off; inactive means mostly below about 27%
PPC-1+TRAIL kill – kills PPC-1 cancer cells in the presence of TRAIL. 220,000 compounds, 0.41% hits. cell killing (% activity), % at 4 µM or 5 µM. PPC-1 cells + TRAIL, ATPLite viability luminescence;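 active means cell killing above 50% in the first pass at 4 µM, then a duplicate retest at 5 µM averaging 50% or more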;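 further: plate controls were cells with TRAIL plus DMSO for no effect and medium-only wells lacking cells for full effect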
C8 TRAIL sens – sensitizes caspase-8 expressing cells to TRAIL. NB7+C8 cells + TRAIL, ATPlite viability luminescence. inhibition (viability loss, TRAIL sensitization), % at 10 µM. 360,000 compounds, 1% hits;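 active means compounds causing at least 50% loss of cell viability in the single-dose screen, relative to plate controls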
SENP6 inh – inhibitors of human SENP6 protease | Q9GZR1 | Recombinant SENP6 catalytic domain, aminoluciferin luminescence | inhibition, % at 10 µM | 330,000 compounds, 1.8% hits;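 active means inhibition above about 50% at the single tested dose, limit read from the data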;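 further: plate controls were DMSO wells with enzyme for no effect and DMSO wells lacking enzyme for full effect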
PPC-1 tox – kills PPC-1 cells; shares compounds with PPC-1+TRAIL kill; cytotoxicity, % at 5 µM; 1,200 compounds, 50% hits; PPC-1 viability, ATPlite luminescence, overnight;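 active means reconfirmed compounds whose average cytotoxicity reaches 50% or more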;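 further: 0% = DMSO-treated cells and 100% = wells holding medium but no cells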
* hit, by the source's call; . = no result given. In the library only some 3% were active in any assay of this set; here they are far more common.

SMILES	SENP7 block	SENP8 block-1	SENP8 block-2	PPC-1+TRAIL kill	C8 TRAIL sens	SENP6 inh	PPC-1 tox
Cc1ccc(NC(=O)c2ccc3c(c2)OCCO3)cc1	34.1	25.7	34.8	56.3*	67.2*	48.0	55.5*
CCc1ccc(C(=O)Nc2nnn(CC)n2)cc1	6.1	-11.8	11.9	63.4*	65.5*	8.4	56.9*
COc1cc(SC)ccc1C(=O)Nc1ccccn1	44.2	17.7	14.5	68.4*	76.7*	47.2	66.3*
CCN(CC(=O)Nc1c(C(=O)OC)[nH]c2ccc(Cl)cc12)c1ccc2c(c1)OCO2	-0.9	2.7	-116.3	3.9	-3.5	11.5	11.7
Cc1ccc(C(=O)NCCc2cccs2)cc1	12.2	5.4	2.5	69.2*	77.8*	-26.6	66.8*
Brc1ccc(N=Nc2ccc3ccccc3n2)cc1	99.6*	95.9*	28.6	93.8*	91.7*	97.2*	93.4*
O=C(CSc1nnc(-c2ccccc2Cl)o1)Nc1ccccn1	-5.5	1.1	4.3	63.2*	52.2*	2.1	64.8*
Cc1ccc(Nc2nc3c(c(=O)[nH]c(=O)n3C)n2Cc2ccc(F)cc2)cc1	-0.7	2.8	-29.6	17.2	-3.5	-5.8	.
COc1ccc(C(=O)c2coc(-c3ccccc3C(=O)O)c2C(=O)O)cc1	2.7	-2.1	5.2	7.2	-19.8	-12.5	.
CCCCN1C(=O)/C(=C2\SC(N3CCCCC3)=NC2=O)c2ccccc21	10.6	-6.7	12.7	40.1	38.0	26.1	43.7
COc1cc(SC)ccc1C(=O)Nc1ccc2c(c1)OCO2	.	.	-5.8	42.2	37.7	.	39.6
Clc1ccc(-c2nc3ncccn3c2Nc2ccc3c(c2)OCO3)cc1	4.1	0.2	7.4	18.7	-13.1	-13.3	.
CCCCC1CCC(C(=O)N(CCOC)c2c(N)n(CCCC)c(=O)[nH]c2=O)CC1 (configuration not stated)	11.2	-7.8	7.2	.	-9.5	3.4	.
O=S(=O)(NCCSc1ccccc1)c1ccc(F)cc1	6.7	5.4	13.0	-1.5	-4.6	10.3	-3.2
CCn1cc(-c2cc(C(=O)O)c3ccccc3n2)cn1	8.3	-3.1	-404.2	51.3*	62.4*	7.0	54.8*
Cc1onc(-c2ccccc2Cl)c1C(=O)NCc1nnnn1-c1ccc(F)cc1	3.9	-4.7	3.1	.	10.8	-11.6	.
CC(C)=CCC/C(C)=C/COc1ccc2ccc(=O)oc2c1	4.5	-15.5	-168.4	-2.5	1.8	-15.0	.
CCc1ccc(-n2c(=S)sc3c(=O)[nH]c(SCC(=O)NC4CCCCC4)nc32)cc1	.	.	12.5	.	-7.3	.	.
CCC(Oc1ccc(F)cc1)C(=O)N1CCCCCCC1 (configuration not stated)	10.1	4.5	11.1	.	-3.4	-9.6	.
OC(c1cc(-c2ccc(Cl)cc2)nc2ccccc12)C1CCCCN1 (configuration not stated)	.	.	13.7	9.4	33.0	.	-6.3
COc1cccc(N2CCN(c3ncnc4c3[nH]c3ccc(F)cc34)CC2C)c1 (configuration not stated)	-1.8	1.4	-283.7	63.2*	95.3*	-10.1	62.7*
CC(C)N(C)C1CCN(C(=O)Nc2ccc(Cl)c(Cl)c2)CC1	-3.4	6.6	8.1	0.6	3.3	14.1	2.8
CC(C)NC(=O)C1CCCN(S(=O)(=O)c2cccs2)C1 (configuration not stated)	-1.8	5.0	7.3	9.0	-11.4	-3.4	1.4
O=C(Nc1cccc(OC(=O)c2ccc(Br)o2)c1)c1ccccc1	8.9	2.0	13.2	.	10.1	2.6	.
C#CC(=O)N(c1ccc(OC)cc1OC)C(C(=O)NC1CCCC1)c1cccs1 (configuration not stated)	-8.0	-8.6	-1.9	97.0*	92.8*	4.0	96.0*
Cc1cccc(NS(=O)(=O)c2cc(C(=O)N3CCc4ccccc4C3)ccc2Cl)c1C	2.0	-4.0	10.0	3.0	2.5	-6.0	3.3
COc1ccc(/C=N\n2nnc3ccccc32)cc1	89.5*	93.6*	-6.3	38.6	55.3*	97.4*	35.6
Cc1cc(N2CC(=O)N(CCc3ccccc3)C(=O)C2)n2ncnc2n1	-0.8	-2.2	24.0	10.3	-17.6	-6.7	-1.8
COCCCn1c(SCC(=O)NC2CCCC2)nnc1-c1cccs1	1.4	7.7	8.8	.	-4.5	-23.7	.
